# How the values were obtained:
# Assay in all cases: DAPPL (digital affinity profiling via proximity ligation, sequencing); 10 mM Tris-HCl pH 7.5, 50 mM NaCl, 1 mM DTT, 4% glycerol, room temperature, 30 min; GST-TFs on glutathione beads, 16-mer random dsDNA library, 0.1% formaldehyde crosslink after washing; high values mean tight binding
# Conditions in all cases: protein: recombinant; tags: N-terminal GST; dsDNA, one strand shown
# ETV5 = ETV5 (Homo sapiens, UniProt P41161 1-510)
# Outline: (§1)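 Human transcription factors were made in yeast as GST fusions, captured on glutathione beads and barcoded with DNA. With a tag-only sample included, the pool was incubated with 200 nmole of a random double-stranded 16-mer DNA library in Tris/NaCl/DTT/glycerol buffer at room temperature for 30 min, then crosslinked with 0.1% formaldehyde after washing, ligated by proximity, amplified and sequenced. For binding signal, each hexamer's read frequency for a factor is divided by its frequency for the tag-only sample.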
# ELK4 = biological target: T1, ELK4 (Homo sapiens, UniProt P28324-2 1-405)
# T1 sequence: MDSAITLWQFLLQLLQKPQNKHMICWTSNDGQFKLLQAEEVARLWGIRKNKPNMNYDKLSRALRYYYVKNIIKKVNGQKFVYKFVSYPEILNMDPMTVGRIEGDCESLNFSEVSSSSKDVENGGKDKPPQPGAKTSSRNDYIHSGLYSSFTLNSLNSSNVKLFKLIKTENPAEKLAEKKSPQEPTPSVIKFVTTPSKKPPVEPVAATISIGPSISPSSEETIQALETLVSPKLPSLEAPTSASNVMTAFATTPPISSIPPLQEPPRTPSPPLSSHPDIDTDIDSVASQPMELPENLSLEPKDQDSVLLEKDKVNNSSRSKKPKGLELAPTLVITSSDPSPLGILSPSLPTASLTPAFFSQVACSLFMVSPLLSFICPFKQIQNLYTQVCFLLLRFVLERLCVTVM
# Outline: as §1
# ETV7 = biological target: T2, ETV7 (Homo sapiens, UniProt Q9Y603 1-341)
# T2 sequence: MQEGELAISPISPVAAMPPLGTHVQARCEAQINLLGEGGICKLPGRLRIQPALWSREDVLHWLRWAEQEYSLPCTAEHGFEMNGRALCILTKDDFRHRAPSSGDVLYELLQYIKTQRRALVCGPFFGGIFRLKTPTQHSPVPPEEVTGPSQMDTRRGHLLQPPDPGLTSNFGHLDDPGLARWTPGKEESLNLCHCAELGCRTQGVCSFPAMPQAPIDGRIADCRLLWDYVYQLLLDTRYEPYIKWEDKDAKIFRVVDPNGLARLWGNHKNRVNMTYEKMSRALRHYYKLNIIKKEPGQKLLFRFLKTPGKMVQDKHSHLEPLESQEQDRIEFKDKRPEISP
# Outline: as §1
# GABPA = biological target: T3, GABPA (Homo sapiens, UniProt Q06546 1-454)
# T3 sequence: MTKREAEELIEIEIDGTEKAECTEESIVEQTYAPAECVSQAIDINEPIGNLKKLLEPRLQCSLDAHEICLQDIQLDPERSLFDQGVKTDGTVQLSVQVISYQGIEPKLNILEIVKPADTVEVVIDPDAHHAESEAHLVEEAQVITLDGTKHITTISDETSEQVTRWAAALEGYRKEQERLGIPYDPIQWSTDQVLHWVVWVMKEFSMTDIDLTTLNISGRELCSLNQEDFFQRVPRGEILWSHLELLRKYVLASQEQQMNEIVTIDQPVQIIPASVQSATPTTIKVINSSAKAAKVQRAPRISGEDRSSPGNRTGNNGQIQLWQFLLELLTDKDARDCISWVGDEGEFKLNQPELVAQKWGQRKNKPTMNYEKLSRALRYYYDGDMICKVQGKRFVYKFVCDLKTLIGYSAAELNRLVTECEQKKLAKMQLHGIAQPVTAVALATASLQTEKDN
# Outline: as §1
# ELF1 = ELF1 (Homo sapiens, UniProt P32519 1-619)
# Chain of ELF1 (P32519 whole entry): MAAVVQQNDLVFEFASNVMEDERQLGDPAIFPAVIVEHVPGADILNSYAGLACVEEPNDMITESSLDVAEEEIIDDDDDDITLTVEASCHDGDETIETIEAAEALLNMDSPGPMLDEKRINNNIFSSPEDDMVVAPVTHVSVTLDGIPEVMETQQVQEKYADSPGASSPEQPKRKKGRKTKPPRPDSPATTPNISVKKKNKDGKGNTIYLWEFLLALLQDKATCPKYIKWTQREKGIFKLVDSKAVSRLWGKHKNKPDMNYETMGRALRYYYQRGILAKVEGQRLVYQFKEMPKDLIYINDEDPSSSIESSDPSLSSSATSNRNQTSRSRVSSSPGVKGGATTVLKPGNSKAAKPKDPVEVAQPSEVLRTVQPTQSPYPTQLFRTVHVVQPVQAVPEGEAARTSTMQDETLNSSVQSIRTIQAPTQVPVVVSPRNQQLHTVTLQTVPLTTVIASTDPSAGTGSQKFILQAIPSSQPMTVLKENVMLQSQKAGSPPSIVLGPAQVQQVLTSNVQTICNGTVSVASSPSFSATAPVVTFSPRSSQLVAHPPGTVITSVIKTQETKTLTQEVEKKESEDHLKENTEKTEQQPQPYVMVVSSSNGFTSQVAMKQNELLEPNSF
# Outline: as §1
# EHF = biological target: T4, EHF (Homo sapiens, UniProt Q9NZC4 1-300)
# T4 sequence: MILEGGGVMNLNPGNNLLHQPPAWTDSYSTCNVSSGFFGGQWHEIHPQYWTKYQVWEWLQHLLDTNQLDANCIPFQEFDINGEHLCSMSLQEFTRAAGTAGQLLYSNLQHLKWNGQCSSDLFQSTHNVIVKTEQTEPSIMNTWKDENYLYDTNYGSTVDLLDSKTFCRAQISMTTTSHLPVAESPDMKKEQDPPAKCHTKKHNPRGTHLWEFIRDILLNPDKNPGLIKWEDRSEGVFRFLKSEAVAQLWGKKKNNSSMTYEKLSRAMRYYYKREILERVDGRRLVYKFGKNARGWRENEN
# Outline: as §1
# ELF3 = biological target: T5, ELF3 (Homo sapiens, UniProt P78545 1-371)
# T5 sequence: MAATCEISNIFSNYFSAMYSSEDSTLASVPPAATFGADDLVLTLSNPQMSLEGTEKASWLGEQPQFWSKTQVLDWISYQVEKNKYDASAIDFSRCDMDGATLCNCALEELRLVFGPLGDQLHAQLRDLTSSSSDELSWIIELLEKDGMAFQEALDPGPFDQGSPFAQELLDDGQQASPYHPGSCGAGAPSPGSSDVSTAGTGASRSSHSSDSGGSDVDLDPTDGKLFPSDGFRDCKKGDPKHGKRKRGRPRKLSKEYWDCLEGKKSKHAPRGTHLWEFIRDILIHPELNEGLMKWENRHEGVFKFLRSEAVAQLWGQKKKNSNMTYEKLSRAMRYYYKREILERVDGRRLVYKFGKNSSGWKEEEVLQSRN
# Outline: as §1
# ETV1 = ETV1 (Homo sapiens, UniProt P50549 1-477)
# Chain of ETV1 (P50549 whole entry): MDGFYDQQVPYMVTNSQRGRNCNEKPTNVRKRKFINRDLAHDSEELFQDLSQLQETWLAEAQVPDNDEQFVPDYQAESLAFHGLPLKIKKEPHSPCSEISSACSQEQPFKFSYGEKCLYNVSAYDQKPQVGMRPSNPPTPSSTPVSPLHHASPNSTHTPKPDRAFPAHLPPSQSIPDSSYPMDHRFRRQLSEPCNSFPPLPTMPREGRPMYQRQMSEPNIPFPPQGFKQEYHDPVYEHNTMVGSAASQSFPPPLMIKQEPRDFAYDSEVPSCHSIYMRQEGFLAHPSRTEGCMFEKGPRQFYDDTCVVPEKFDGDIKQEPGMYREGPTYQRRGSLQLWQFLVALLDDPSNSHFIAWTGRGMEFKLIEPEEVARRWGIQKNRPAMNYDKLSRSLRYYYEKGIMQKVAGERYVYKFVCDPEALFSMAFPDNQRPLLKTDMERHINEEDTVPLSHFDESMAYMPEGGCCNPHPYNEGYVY
# Outline: as §1
# ERF = biological target: T6, ERF (Homo sapiens, UniProt P50548 1-548)
# T6 sequence: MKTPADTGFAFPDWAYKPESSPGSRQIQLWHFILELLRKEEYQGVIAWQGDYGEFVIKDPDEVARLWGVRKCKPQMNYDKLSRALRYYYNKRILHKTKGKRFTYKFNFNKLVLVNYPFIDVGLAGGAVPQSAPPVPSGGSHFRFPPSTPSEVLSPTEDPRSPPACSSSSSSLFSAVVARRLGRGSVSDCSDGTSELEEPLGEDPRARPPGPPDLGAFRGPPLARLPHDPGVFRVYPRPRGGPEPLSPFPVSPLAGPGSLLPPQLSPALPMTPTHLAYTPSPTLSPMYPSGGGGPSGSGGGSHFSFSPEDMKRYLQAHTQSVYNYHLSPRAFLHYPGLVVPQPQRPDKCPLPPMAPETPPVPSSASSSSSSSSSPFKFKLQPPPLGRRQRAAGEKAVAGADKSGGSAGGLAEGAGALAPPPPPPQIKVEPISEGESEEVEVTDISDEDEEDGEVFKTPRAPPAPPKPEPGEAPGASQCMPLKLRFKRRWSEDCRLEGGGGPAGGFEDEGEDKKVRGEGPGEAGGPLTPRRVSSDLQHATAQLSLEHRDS
# Outline: as §1
# ETV6 = ETV6 (Homo sapiens, UniProt P41212 1-452)
# Chain of ETV6 (P41212 whole entry): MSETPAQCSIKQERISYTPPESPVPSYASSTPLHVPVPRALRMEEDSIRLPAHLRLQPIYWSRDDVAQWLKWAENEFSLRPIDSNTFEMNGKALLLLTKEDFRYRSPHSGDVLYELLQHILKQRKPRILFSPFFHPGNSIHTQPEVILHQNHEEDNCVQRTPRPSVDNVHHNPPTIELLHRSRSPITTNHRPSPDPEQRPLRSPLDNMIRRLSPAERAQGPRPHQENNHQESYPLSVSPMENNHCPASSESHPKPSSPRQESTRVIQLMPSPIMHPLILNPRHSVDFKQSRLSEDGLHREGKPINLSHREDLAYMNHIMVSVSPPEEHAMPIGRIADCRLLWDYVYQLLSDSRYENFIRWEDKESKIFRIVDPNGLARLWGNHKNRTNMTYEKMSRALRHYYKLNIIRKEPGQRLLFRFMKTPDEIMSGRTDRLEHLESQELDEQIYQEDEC
# Outline: as §1
# ERG = biological target: T7, ERG (Homo sapiens, UniProt P11308 1-479)
# T7 sequence: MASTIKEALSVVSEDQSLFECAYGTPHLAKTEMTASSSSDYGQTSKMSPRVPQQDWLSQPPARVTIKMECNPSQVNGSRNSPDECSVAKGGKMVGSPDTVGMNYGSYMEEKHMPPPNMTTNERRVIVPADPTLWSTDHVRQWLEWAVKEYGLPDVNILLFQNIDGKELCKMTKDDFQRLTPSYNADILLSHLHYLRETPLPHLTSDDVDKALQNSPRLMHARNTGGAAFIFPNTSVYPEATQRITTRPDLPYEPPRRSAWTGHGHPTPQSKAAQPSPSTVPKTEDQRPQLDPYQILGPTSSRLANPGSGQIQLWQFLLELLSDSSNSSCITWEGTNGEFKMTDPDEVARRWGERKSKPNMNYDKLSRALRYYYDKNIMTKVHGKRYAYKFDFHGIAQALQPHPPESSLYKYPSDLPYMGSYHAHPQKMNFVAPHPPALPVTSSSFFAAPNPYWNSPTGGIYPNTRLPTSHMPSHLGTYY
# Outline: as §1
# ELK3 = biological target: T8, ELK3 (Homo sapiens, UniProt P41970 1-407)
# T8 sequence: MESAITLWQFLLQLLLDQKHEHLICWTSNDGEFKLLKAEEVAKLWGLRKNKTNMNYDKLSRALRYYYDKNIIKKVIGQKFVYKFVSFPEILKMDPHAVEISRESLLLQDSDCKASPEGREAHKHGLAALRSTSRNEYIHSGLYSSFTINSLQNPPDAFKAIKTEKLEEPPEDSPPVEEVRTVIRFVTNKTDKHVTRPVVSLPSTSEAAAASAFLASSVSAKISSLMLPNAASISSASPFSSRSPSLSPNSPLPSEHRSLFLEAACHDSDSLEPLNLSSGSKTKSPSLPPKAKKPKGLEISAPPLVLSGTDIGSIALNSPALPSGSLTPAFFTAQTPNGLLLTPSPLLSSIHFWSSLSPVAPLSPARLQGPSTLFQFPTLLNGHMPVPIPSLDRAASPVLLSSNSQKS
# Outline: as §1
# SPIC = biological target: T9, SPIC (Homo sapiens, UniProt Q8N5J4 1-248)
# T9 sequence: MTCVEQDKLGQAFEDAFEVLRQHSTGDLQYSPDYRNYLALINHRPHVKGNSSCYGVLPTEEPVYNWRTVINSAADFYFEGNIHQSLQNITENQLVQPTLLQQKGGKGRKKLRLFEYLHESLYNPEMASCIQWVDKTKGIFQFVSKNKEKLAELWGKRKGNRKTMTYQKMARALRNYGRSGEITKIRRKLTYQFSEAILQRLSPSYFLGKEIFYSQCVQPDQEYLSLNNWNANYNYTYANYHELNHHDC
# Outline: as §1
# Chain of ETV5 (P41161 whole entry, the tested form may be a part): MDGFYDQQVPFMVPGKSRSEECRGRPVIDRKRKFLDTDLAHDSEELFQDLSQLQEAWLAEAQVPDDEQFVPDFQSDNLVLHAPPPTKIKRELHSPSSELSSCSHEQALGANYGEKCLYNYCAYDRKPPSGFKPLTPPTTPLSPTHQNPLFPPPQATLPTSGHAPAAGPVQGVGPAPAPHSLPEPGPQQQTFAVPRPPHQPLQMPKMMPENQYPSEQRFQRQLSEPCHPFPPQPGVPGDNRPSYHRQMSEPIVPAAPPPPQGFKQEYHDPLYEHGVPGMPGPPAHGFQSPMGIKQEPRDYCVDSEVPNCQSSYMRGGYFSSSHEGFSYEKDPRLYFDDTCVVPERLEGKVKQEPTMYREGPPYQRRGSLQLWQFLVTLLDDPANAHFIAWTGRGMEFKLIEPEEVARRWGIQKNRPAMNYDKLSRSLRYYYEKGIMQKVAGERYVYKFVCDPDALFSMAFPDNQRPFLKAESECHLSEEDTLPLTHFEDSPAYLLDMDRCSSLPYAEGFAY
sequence,measurement,setting,value
CGAGGT,binding signal,ETV5,"1.01 fold enrichment (6-mer frequency, TF over GST control)"
same,binding signal,ELK4,"1.06 fold enrichment (6-mer frequency, TF over GST control)"
same,binding signal,ETV7,"1.02 fold enrichment (6-mer frequency, TF over GST control)"
CATAGC,binding signal,GABPA,"1.02 fold enrichment (6-mer frequency, TF over GST control)"
same,binding signal,ELF1,"1.02 fold enrichment (6-mer frequency, TF over GST control)"
same,binding signal,EHF,"1.01 fold enrichment (6-mer frequency, TF over GST control)"
same,binding signal,ETV5,"1.01 fold enrichment (6-mer frequency, TF over GST control)"
same,binding signal,ELF3,"1.1 fold enrichment (6-mer frequency, TF over GST control)"
same,binding signal,ETV1,"1.02 fold enrichment (6-mer frequency, TF over GST control)"
same,binding signal,ERF,"1.07 fold enrichment (6-mer frequency, TF over GST control)"
same,binding signal,ETV6,"1.02 fold enrichment (6-mer frequency, TF over GST control)"
AGTTAC,binding signal,ERG,"1 fold enrichment (6-mer frequency, TF over GST control)"
same,binding signal,EHF,"1.02 fold enrichment (6-mer frequency, TF over GST control)"
same,binding signal,ELK3,"1.03 fold enrichment (6-mer frequency, TF over GST control)"
same,binding signal,ETV5,"1.05 fold enrichment (6-mer frequency, TF over GST control)"
same,binding signal,SPIC,"1.1 fold enrichment (6-mer frequency, TF over GST control)"
same,binding signal,ERF,"1.01 fold enrichment (6-mer frequency, TF over GST control)"

# — publication PMC7862700, “An all-to-all approach to the identification of sequence-specific readers for epigenetic DNA modifications on cytosine”
